{"source": "PubChem BioAssay (EPA / NIEHS)", "note": "Active and inactive are the calls of the source. The calls were made as follows: active = hit-call score of the fitted dose curve at least 0.9, where 1 is the maximum; inactive = score below 0.9."}
{"assay": "CEETOX_H295R_11DCORT: CeeTox H295R High-throughput Steroidogenesis Assay for 11-Deoxycortisol (11DCORT) (AID 2283432);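 as to AC50: 11-deoxycortisol secreted into the medium measured by LC-MS/MS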", "conditions": "actives raise or lower the signal", "method": "CEETOX_H295R is a cell-based, multiplexed-readout assay that uses H295R, a human adrenal gland cell line, with measurements taken at 48 hours after chemical dosing in a 96-well plate.CEETOX_H295R_11DCORT is one of 23 assay component(s) measured or calculated from the CEETOX_H295R assay. It is designed to make measurements of hormone induction, a form of inducible reporter, as detected with absorbance signals by HPLC-MS-MS technology.Data from the assay component CEETOX_H295R_11DCORT was analyzed into 1 assay endpoint. This assay endpoint, CEETOX_H295R_11DCORT, was analyzed with bidirectional fitting relative to DMSO as the negative control and baseline of activity. Using a type of inducible reporter, gain or loss-of-signal activity using HPLC-MS-MS was used to understand synthesis of 11-Deoxycortisol in H295R cell line at 48hr of chemical exposure. To generalize the intended target to other relatable targets, this assay endpoint is annotated to the steroid hormone intended target family, where the subfamily is glucocorticoids.\nCell culture and media preparation procedures were conducted in accordance with OECD Test No. 456 guidelines, with minor modifications. H295R cells (ATCC CRL-2128) were expanded for 5 passages and frozen in batches in liquid nitrogen. Prior to the steroidogenesis assay, H295R cells were thawed and passed at least 4 times. The maximum passage was 10. Cells were maintained in a 1:1 mixture of DMEM/F12 supplemented with 5ml/L ITS+ Premix (BD Bioscience) and 12.5 ml/L Nu-Serum (BD Bioscience). After seeding cells into 96-well plates at 50-60% confluency, cells were allowed to adhere overnight. Prior to chemical testing, culture medium was replaced with 175 uL medium containing 10 uM forskolin to stimulate steroidogenesis for 48 hours. Following prestimulation, forskolin medium was replaced with medium containing test chemical solubilized in DMSO (ensuring a final concentration of 0.1% DMSO). Test chemicals were incubated for 48 hours, then the medium was removed and split into 2 vials containing approximately 75uL each, and stored at -80 C prior to hormone analysis. For steroid quantification, media samples were shipped to OpAns, LLC (Durham, NC) on dry ice, and samples were thawed to room temperature prior to liquid-liquid extraction. Steroid hormones were extracted from media samples using methyl tertbutyl ether (MTBE). An extra derivatization with dansyl chloride was included for estrogen (estrone and estradiol) detection only. Steroid hormones were separated by HPLC, eluted using a reverse phase C18 gradient with electrospray positive ionization, followed by quantification by tandem mass spectrometry (MS/MS). Data were acquired on a MassHunter Workstation Acquisition version B03.01 (Agilent Technologies, Inc.) and processed using MassHunter Quantitative Analysis for QQQ. Accuracy was determined for each hormone analyte from 3 standards to determine upper and lower limits of quantification (ULOQ and LLOQ, respectively) using a 7-point standard curve. Precision and accuracy of the extraction and quantification methods were calculated as the percent relative standard deviation (%RSD) of the spiked standards and percent spiked standard recovered, respectively. The goal was to achieve 100% accuracy (i.e., recover all spiked-in standard at quantification with minimal loss during run time) and good precision (i.e., have %RSD <15% to ensure reproducibility). Test medium was removed following chemical exposure, and cell viability was evaluated in the same wells by MTT. MTT procedures were as follows: after removal of test medium, 500 uL of 0.5 mg/ml of 3-[4,5-dimethylthiazol-2-y]2,5-diphenyltetrazoliumbromide solution was added to the cells. Following a 4-hour incubation at 37 C and 5% CO2 to allow formazan-crystal formation, the MTT solution was removed and blue formazan salt crystals were solubilized using 500uL anhydrous isopropanol with shaking for 20 minutes. […]"}
{"smiles": "CCC(C)(C)c1ccc(O)cc1", "outcome": "inactive"}
{"smiles": "Oc1ccc(I)cc1", "outcome": "inactive"}
{"smiles": "O=P(Oc1ccccc1)(Oc1ccccc1)Oc1ccccc1", "AC50": "2.92 µM (active)"}
{"smiles": "CC(=O)c1ccc(-c2ccccc2)cc1", "outcome": "inactive"}
{"smiles": "Nc1ccc([N+](=O)[O-])cc1Cl", "outcome": "inactive"}
{"smiles": "CCOP(=S)(OCC)SCn1nnc2ccccc2c1=O", "outcome": "inactive"}
{"smiles": "CCCCc1ccc(O)cc1", "outcome": "inactive"}
{"smiles": "Nc1cc2c3c(c1)C(c1ccccc1)=N[C@@H](NC(=O)c1cccnc1)C(=O)N3CC2", "AC50": "62 µM (active)"}
{"smiles": "c1ccc(OP(Oc2ccccc2)Oc2ccccc2)cc1", "outcome": "inactive"}
{"smiles": "O=S(=O)(c1ccc(O)cc1)c1ccc(O)cc1", "AC50": "19.1 µM (active)"}
{"smiles": "CC(C)Nc1ccc(Nc2ccccc2)cc1", "outcome": "inactive"}
{"smiles": "CO/N=C(/C(=O)OC)c1ccccc1COc1ccccc1C", "AC50": "3.98 µM (active)"}
{"smiles": "CCOP(=S)(NC(C)C)Oc1ccccc1C(=O)OC(C)C", "note": "(stereo unspecified)", "AC50": "12.8 µM (active)"}
{"smiles": "O=S1(=O)OCC2C(CO1)C1(Cl)C(Cl)=C(Cl)C2(Cl)C1(Cl)Cl", "note": "(stereo unspecified)", "AC50": "7.28 µM (active)"}
{"smiles": "COP(N)(=S)OC", "outcome": "inactive"}
{"smiles": "Cc1ccc(N)cc1N", "outcome": "inactive"}
{"smiles": "N#Cc1c(-c2ccc(Cl)cc2)[nH]c(C(F)(F)F)c1Br", "AC50": "0.37 µM (active)"}
{"smiles": "ClC(Cl)=C(c1ccc(Cl)cc1)c1ccccc1Cl", "outcome": "inactive"}
{"smiles": "CCNc1nc(Cl)nc(NC(C)(C)C)n1", "outcome": "inactive"}
{"smiles": "CCCCOCCOP(=O)(OCCOCCCC)OCCOCCCC", "outcome": "inactive"}
{"smiles": "Nc1ccc(Cl)cc1", "outcome": "inactive"}
